# From PubChem BioAssay AID1159580 (chemical genetic matrix, 2015)
# Values joined by “and” are separate entries in the source; they are usually repeats but may differ in a detail not shown here. Equal entries are not always repeated. Among all 5,500 compounds or so, about 2,000 (36%) were called active. Roughly 18% stayed inconclusive and do not appear here. The list shows a part of the results. Unmarked numbers belong to inactive results. Cut-off read from the data, not from the text of the source: active = normalized growth mostly below about 0.91 (no sharp cut-off); inconclusive = no clear call, values can overlap the other calls; inactive = mostly above about 0.92.
# Assay: chemical genetic growth profiling, strain panel (AID 1159580);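 note: tested at 20 µM; growth read once vehicle control cultures reached saturation at 30 °C; 1 = growth at the plate median or of vehicle wells; lower values mean less growth of the strain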
# Conditions: S. cerevisiae deletion strains, growth OD
smiles,measurement,setting,value
COc1ccc([C@H]2COc3c(ccc(O)c3OC)C2)c(OC)c1O,normalized growth,"locus YAL021C, strain ccr4, hits give low values",0.984
same,normalized growth,"locus YAL026C, strain drs2, hits give low values",0.975
same,normalized growth,"locus YAL030W, strain snc1, hits give low values",0.992
same,normalized growth,"locus YBL061C, strain skt5, hits give low values",0.989
same,normalized growth,"locus YBR009C, strain hhf1, hits give low values",0.976
same,normalized growth,"locus YBR021W, strain FUR4, hits give low values",1.11
same,normalized growth,"locus YBR023C, strain chs3, hits give low values",0.985
same,normalized growth,"locus YBR171W, strain sec66, hits give low values",0.969
same,normalized growth,"locus YBR229C, strain ROT2, hits give low values",0.947
same,normalized growth,"locus YBR231C, strain swc5, hits give low values",0.988
same,normalized growth,"locus YBR279W, strain paf1, hits give low values",0.984
same,normalized growth,"locus YCL011C, strain gbp2, hits give low values",0.972
same,normalized growth,"locus YCL016C, strain dcc1, hits give low values",0.989
same,normalized growth,"locus YCL029C, strain bik1, hits give low values",0.993
same,normalized growth,"locus YCL061C, strain MRC1, hits give low values",0.968
same,normalized growth,"locus YCL069W, strain vba3, hits give low values",0.988
same,normalized growth,"locus YCR088W, strain abp1, hits give low values",0.984
same,normalized growth,"locus YDL005C, strain med2, hits give low values",0.975
same,normalized growth,"locus YDL035C, strain GPR1, hits give low values",0.998
same,normalized growth,"locus YDL040C, strain nat1, hits give low values",0.991
same,normalized growth,"locus YDL074C, strain BRE1, hits give low values",1.02
same,normalized growth,"locus YDL101C, strain DUN1, hits give low values",0.978
same,normalized growth,"locus YDL185W, strain tfp1, hits give low values",0.946
same,normalized growth,"locus YDL192W, strain arf1, hits give low values",0.971
same,normalized growth,"locus YDR001C, strain nth1, hits give low values",0.986
same,normalized growth,"locus YDR069C, strain doa4, hits give low values",0.979
same,normalized growth,"locus YDR101C, strain arx1, hits give low values",0.969
same,normalized growth,"locus YDR137W, strain rgp1, hits give low values",0.828 (active)
same,normalized growth,"locus YDR159W, strain sac3, hits give low values",0.974
same,normalized growth,"locus YDR162C, strain NBP2, hits give low values",0.943
same,normalized growth,"locus YDR195W, strain ref2",1
same,normalized growth,"locus YDR297W, strain sur2, hits give low values",0.98
same,normalized growth,"locus YDR318W, strain mcm21, hits give low values",0.986
same,normalized growth,"locus YDR334W, strain swr1, hits give low values",0.962
same,normalized growth,"locus YDR335W, strain msn5, hits give low values",0.98
same,normalized growth,"locus YDR388W, hits give low values",0.995
same,normalized growth,"locus YDR392W, strain spt3, hits give low values",0.926
same,normalized growth,"locus YDR502C, strain sam2, hits give low values",0.977
same,normalized growth,"locus YEL003W, strain gim4, hits give low values",0.976
same,normalized growth,"locus YEL037C, strain rad23, hits give low values",0.992
same,normalized growth,"locus YEL061C, strain CIN8 (second series), hits give low values",0.973
same,normalized growth,"locus YEL061C, strain CIN8, hits give low values",0.985
same,normalized growth,"locus YER015W, strain faa2, hits give low values",0.989
same,normalized growth,"locus YER016W, strain bim1, hits give low values",0.983
same,normalized growth,"locus YER110C, hits give low values",0.962
same,normalized growth,"locus YER111C, strain swi4, hits give low values",0.983
same,normalized growth,"locus YER155C, strain BEM2 (second series), hits give low values",0.988
same,normalized growth,"locus YER155C, strain BEM2, hits give low values",1.01
same,normalized growth,"locus YER167W, strain BCK2, hits give low values",1
same,normalized growth,"locus YFR010W, strain ubp6, hits give low values",0.957
same,normalized growth,"locus YGL078C, strain dbp3, hits give low values",0.978
same,normalized growth,"locus YGL086W, strain mad1, hits give low values",0.994
same,normalized growth,"locus YGL167C, strain pmr1, hits give low values",0.981
same,normalized growth,"locus YGL173C, strain kem1, hits give low values",0.977
same,normalized growth,"locus YGL227W, strain vid30, hits give low values",0.988
same,normalized growth,"locus YGL240W, strain doc1, hits give low values",0.978
same,normalized growth,"locus YGL248W, strain PDE1, hits give low values",0.985
same,normalized growth,"locus YGL253W, strain hxk2, hits give low values",0.997
same,normalized growth,"locus YGR078C, strain PAC10, hits give low values",0.989
same,normalized growth,"locus YGR135W, strain pre9, hits give low values",0.986
same,normalized growth,"locus YGR229C, strain SMI1, hits give low values",0.987
same,normalized growth,"locus YGR252W, strain gcn5, hits give low values",1.03
same,normalized growth,"locus YHR013C, strain ard1, hits give low values",0.978
same,normalized growth,"locus YHR027C, strain rpn1, hits give low values",0.978
same,normalized growth,"locus YHR030C, strain SLT2, hits give low values",1
same,normalized growth,"locus YHR079C, strain IRE1 (second series), hits give low values",0.997
same,normalized growth,"locus YHR079C, strain IRE1, hits give low values",1.02
same,normalized growth,"locus YHR094C, strain hxt1, hits give low values",0.98
same,normalized growth,"locus YHR129C, strain ARP1, hits give low values",1.01
same,normalized growth,"locus YHR142W, strain chs7, hits give low values",0.968
same,normalized growth,"locus YHR200W, strain rpn10, hits give low values",0.967
same,normalized growth,"locus YIL066C, strain RNR3, hits give low values",0.975
same,normalized growth,"locus YIL073C, strain SPO22, hits give low values",0.924
same,normalized growth,"locus YIL125W, strain kgd1, hits give low values",0.987
same,normalized growth,"locus YIR030C, strain dcg1, hits give low values",1
same,normalized growth,"locus YJL092W, strain hpr5, hits give low values",0.977
same,normalized growth,"locus YJL095W, strain BCK1 (second series), hits give low values",0.995
same,normalized growth,"locus YJL095W, strain BCK1, hits give low values",0.98 and 1.03
same,normalized growth,"locus YJL115W, strain asf1, hits give low values",0.967
same,normalized growth,"locus YJL129C, strain trk1, hits give low values",0.977
same,normalized growth,"locus YJL134W, strain LCB3, hits give low values",0.994
same,normalized growth,"locus YJL154C, strain vps35, hits give low values",0.983
same,normalized growth,"locus YJL164C, strain tpk1, hits give low values",0.967
same,normalized growth,"locus YJL166W, strain qcr8, hits give low values",0.993
same,normalized growth,"locus YJL168C, strain set2, hits give low values",0.989
same,normalized growth,"locus YJL187C, strain SWE1 (second series), hits give low values",0.981
same,normalized growth,"locus YJL187C, strain SWE1, hits give low values",0.991
same,normalized growth,"locus YJR043C, strain POL32, hits give low values",0.987
same,normalized growth,"locus YJR066W, strain TOR1, hits give low values",1.01
same,normalized growth,"locus YJR075W, strain HOC1, hits give low values",0.969
same,normalized growth,"locus YKL009W, strain mrt4, hits give low values",0.977
same,normalized growth,"locus YKL068W, hits give low values",0.973
same,normalized growth,"locus YKL085W, strain MDH1 (second series), hits give low values",0.974
same,normalized growth,"locus YKL085W, strain MDH1, hits give low values",0.974
same,normalized growth,"locus YKL160W, strain elf1, hits give low values",0.986
same,normalized growth,"locus YKL190W, strain CNB1, hits give low values",0.991
same,normalized growth,"locus YKR001C, strain vps1, hits give low values",1
same,normalized growth,"locus YKR026C, strain gcn3, hits give low values",0.982
same,normalized growth,"locus YKR091W, strain srl3, hits give low values",0.992
same,normalized growth,"locus YLL001W, strain dnm1, hits give low values",0.978
same,normalized growth,"locus YLL026W, hits give low values",0.994
same,normalized growth,"locus YLL041C, strain sdh2, hits give low values",0.98
same,normalized growth,"locus YLR027C, strain aat2, hits give low values",1
same,normalized growth,"locus YLR039C, strain RIC1, hits give low values",0.953
same,normalized growth,"locus YLR058C, strain SHM2, hits give low values",0.98
same,normalized growth,"locus YLR102C, strain apc9, hits give low values",0.997
same,normalized growth,"locus YLR113W, strain HOG1, hits give low values",0.969
same,normalized growth,"locus YLR221C, strain rsa3, hits give low values",0.993
same,normalized growth,"locus YLR258W, strain gsy2, hits give low values",0.992
same,normalized growth,"locus YLR262C, strain YPT6 (second series), hits give low values",0.912
same,normalized growth,"locus YLR262C, strain YPT6, hits give low values",0.939
same,normalized growth,"locus YLR268W, strain sec22, hits give low values",0.99
same,normalized growth,"locus YLR320W, strain mms22, hits give low values",0.987
same,normalized growth,"locus YLR330W, strain CHS5, hits give low values",1
same,normalized growth,"locus YLR342W, strain FKS1 (second series), hits give low values",1.05
same,normalized growth,"locus YLR342W, strain FKS1, hits give low values",0.989
same,normalized growth,"locus YLR357W, strain rsc2, hits give low values",0.978
same,normalized growth,"locus YLR370C, strain arc18, hits give low values",0.977
same,normalized growth,"locus YLR371W, strain rom2, hits give low values",0.994
same,normalized growth,"locus YLR384C, strain iki3, hits give low values",0.995
same,normalized growth,"locus YLR418C, strain cdc73, hits give low values",1
same,normalized growth,"locus YML016C, strain PPZ1, hits give low values",0.995
same,normalized growth,"locus YML032C, strain rad52, hits give low values",0.993
same,normalized growth,"locus YML120C, strain ndi1, hits give low values",0.979
same,normalized growth,"locus YML124C, strain tub3, hits give low values",0.974
same,normalized growth,"locus YMR058W, strain fet3, hits give low values",0.97
same,normalized growth,"locus YMR078C, strain ctf18, hits give low values",0.99
same,normalized growth,"locus YMR125W, strain sto1, hits give low values",0.979
same,normalized growth,"locus YMR129W, hits give low values",0.977
same,normalized growth,"locus YMR205C, strain PFK2, hits give low values",0.978
same,normalized growth,"locus YMR223W, strain ubp8, hits give low values",0.972
same,normalized growth,"locus YMR231W, strain pep5, hits give low values",0.996
same,normalized growth,"locus YMR307W, strain GAS1, hits give low values",1.09
same,normalized growth,"locus YNL067W, strain RPL9B, hits give low values",0.996
same,normalized growth,"locus YNL071W, strain lat1, hits give low values",0.982
same,normalized growth,"locus YNL183C, strain NPR1, hits give low values",0.974
same,normalized growth,"locus YNL209W, strain ssb2, hits give low values",0.987
same,normalized growth,"locus YNL233W, strain BNI4, hits give low values",0.996
same,normalized growth,"locus YNL248C, strain rpa49, hits give low values",0.977
same,normalized growth,"locus YNL250W, strain rad50, hits give low values",0.968
same,normalized growth,"locus YNL271C, strain bni1, hits give low values",0.979
same,normalized growth,"locus YNL298W, strain CLA4, hits give low values",0.975
same,normalized growth,"locus YNL307C, strain MCK1, hits give low values",0.986
same,normalized growth,"locus YNL322C, strain KRE1 (second series), hits give low values",0.991
same,normalized growth,"locus YNR049C, strain mso1, hits give low values",0.995
same,normalized growth,"locus YNR052C, strain pop2, hits give low values",0.996
same,normalized growth,"locus YOL006C, strain TOP1, hits give low values",1.1
same,normalized growth,"locus YOL012C, strain htz1",0.955
same,normalized growth,"locus YOL147C, strain pex11, hits give low values",0.995
same,normalized growth,"locus YOR001W, strain rrp6, hits give low values",0.986
same,normalized growth,"locus YOR061W, strain CKA2, hits give low values",0.966
same,normalized growth,"locus YOR069W, strain VPS5, hits give low values",0.999
same,normalized growth,"locus YOR070C, strain gyp1, hits give low values",0.988
same,normalized growth,"locus YOR080W, strain dia2, hits give low values",0.988
same,normalized growth,"locus YOR083W, strain WHI5, hits give low values",0.985
same,normalized growth,"locus YOR106W, strain vam3, hits give low values",0.976
same,normalized growth,"locus YOR136W, strain idh2, hits give low values",0.978
same,normalized growth,"locus YOR144C, strain elg1, hits give low values",0.983
same,normalized growth,"locus YOR184W, strain ser1, hits give low values",0.956
same,normalized growth,"locus YOR231W, strain MKK1, hits give low values",1.03
same,normalized growth,"locus YOR265W, strain rbl2, hits give low values",0.994
same,normalized growth,"locus YOR270C, strain vph1, hits give low values",0.933
same,normalized growth,"locus YOR290C, strain snf2, hits give low values",0.966
same,normalized growth,"locus YOR316C, strain cot1, hits give low values",0.981
same,normalized growth,"locus YPL051W, strain arl3, hits give low values",0.995
same,normalized growth,"locus YPL055C, strain LGE1, hits give low values",1.01
same,normalized growth,"locus YPL078C, strain atp4, hits give low values",0.986
same,normalized growth,"locus YPL106C, strain sse1, hits give low values",0.989
same,normalized growth,"locus YPL240C, strain hsp82, hits give low values",0.963
same,normalized growth,"locus YPL241C, strain CIN2, hits give low values",0.958
same,normalized growth,"locus YPL256C, strain CLN2, hits give low values",1.03
same,normalized growth,"locus YPR119W, strain clb2, hits give low values",0.978
same,normalized growth,"locus YPR141C, strain kar3, hits give low values",0.979
same,normalized growth,"locus YPR163C, strain tif3, hits give low values",0.981
same,normalized growth,"locus YPR167C, strain met16, hits give low values",1
same,normalized growth,"strain wtn01, hits give low values",0.981
